Source: PubChem BioAssay
Lamin A splicing: qHTS Assay for Modulators of Lamin A Splicing; HeLa LMNA splicing GFP/RFP minigene ratio, 48 h; 200,000 tested, 0.01% active; Potency, µM (highest dose often 46.1 µM), without a hit: at the highest dose ratio change, negative = inhibition, most hits filed as inhibitors; active = well fitted inhibition curve with a large enough effect in the signal ratio, with a control signal flat, not every such curve was filed as active; inconclusive = small, poorly fitted or top-dose-only effect, or effect the other way, or a change in a side signal; the % refers to the signal ratio; also: potency is read from the fitted curve at half-maximal effect
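Read-out is the ratio of GFP to DsRed2 object intensity, acquired by 488 nm laser-scanning cytometry on HeLa lamin A-EGFP minigene reporter cells. Compound incubation 48 hrs at 37 °C in Opti-MEM with 2% FBS; DMSO 0.5% final.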
ALOX12 inhib: qHTS Assay for Inhibitors of 12-hLO (12-human lipoxygenase) | Polyunsaturated fatty acid lipoxygenase ALOX12 (Homo sapiens), P18054 | purified 12-hLO, xylenol orange hydroperoxide absorbance | Potency, µM (highest dose often 57.1 µM), without a hit: at the highest dose activity change, negative = inhibition, usual class: inhibitors | 150,000 tested, 0.12% active; active = well fitted inhibition curve with a large enough effect; inconclusive = small, poorly fitted or top-dose-only effect; also: potency is read from the fitted curve at half-maximal effect; nearly all actives have a fitted effect of over 55% in size
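Purified human 12hLO (150 nM), preincubated 15 min with compound, then 40 uM arachidonic acid for 30 min, room temperature, Hepes pH 7.0 with 0.01% Triton X-100. Hydroperoxide detected by ferrous iron/xylenol orange; 573/405 nm absorbance ratio gives reaction progress.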
ALDH1A1 block: qHTS Assay for Inhibitors of Aldehyde Dehydrogenase 1 (ALDH1A1). Potency, µM (series often up to 75.3 µM), inactives show at the top dose activity, negative = inhibition, hits mostly inhibitors. Purified ALDH1A1, NADH fluorescence, propionaldehyde substrate. 220,000 tested, 7.3% active. AID 1030, 2008. Aldehyde dehydrogenase 1A1 (Homo sapiens), P00352;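 also: potency is read from the fitted curve at half-maximal effect; plate controls were no enzyme wells and a reference inhibitor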
PNC assembly inh: High Content Assay for Compounds that inhibit the Assembly of the Perinucleolar Compartment; PC3M PTB-GFP, PNC prevalence imaging, 16 h; stronger effect = lower value; 140,000 tested, 3.1% active; activity change (PNC), negative = inhibition, % at 10 µM;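 active = readout at or below -70, meaning at least 70% loss of cells showing the perinucleolar compartment, a nuclear body marking cancer cells; inconclusive = readout between -30 and a set limit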;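 also: plate controls were DMSO wells for no effect and camptothecin positive control wells for full effect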
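PC3M cells stably expressing PTB-GFP, 750–1000 cells/well, treated 16 h at 37 °C with compound (23 nl of library stock), in duplicate. After paraformaldehyde fixation and Hoechst stain, imaged at 20x; PNC prevalence scored by image analysis.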
HPGD block: qHTS Assay for Inhibitors of HPGD (15-Hydroxyprostaglandin Dehydrogenase); 15-hydroxyprostaglandin dehydrogenase [NAD(+)] (Homo sapiens), P15428; purified HPGD, NADH fluorescence kinetic, PGE2 substrate; Potency, µM, inactives show top-dose activity change, negative = inhibition, hits mostly inhibitors; 150,000 tested, 4.3% active; also: potency is read from the fitted curve at half-maximal effect
Target sequence (P15428 whole entry, looked up): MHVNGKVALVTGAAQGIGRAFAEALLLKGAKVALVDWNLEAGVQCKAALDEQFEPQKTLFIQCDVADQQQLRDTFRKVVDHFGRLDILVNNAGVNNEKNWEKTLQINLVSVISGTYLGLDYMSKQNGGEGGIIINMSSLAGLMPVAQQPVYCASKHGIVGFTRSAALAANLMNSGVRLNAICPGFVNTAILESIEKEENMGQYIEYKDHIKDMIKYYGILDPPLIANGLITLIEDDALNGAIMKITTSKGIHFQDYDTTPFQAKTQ
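20 nM HPGD preincubated 15 min at room temperature with compound in 50 mM Tris-HCl pH 8, 0.01% Tween 20. Started with 1 mM NAD+ and 30 uM prostaglandin E2; NADH fluorescence (360/450 nm) read 5 times over 30-s intervals, last minus first.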
Active calls of the source: *; ? = inconclusive; · = no result given; [ ] = another dose, or the depositor's remark. A selection: hits, their analogues and other compounds. The true share with any hit is near 10%. Unless noted, calls follow the shape of the dose curve; as a rule, active = well fitted inhibition curve with a large enough effect (not every such curve was filed as active); inconclusive = small, poorly fitted or top-dose-only effect, or another doubt; inactive = no such curve, though single readings can be large or run the other way. Unless noted, % is scaled to controls: 0 for no effect and ±100 for the full control effect.

SMILES	Lamin A splicing	ALOX12 inhib	ALDH1A1 block	PNC assembly inh	HPGD block
OCCNc1ncnc2nc[nH]c12	·	-1%[11.4 µM]	1%[13.5 µM]	·	-12%
Nc1nc(-c2cccnc2)cc(-c2cc(-c3cccnc3)nc(N)n2)n1	·	8%[11.4 µM]	6%[13.5 µM]	·	-7%
Cc1ccc(S(=O)(=O)NCCSCc2ccco2)cc1	?	·	20µM*	·	·
O=C(c1ccc(Cl)cc1)N1CCC(c2nc3ccccc3o2)CC1	2%[46 µM]	·	·	·	·
O=C(Cc1cccs1)Nc1ccc(S(=O)(=O)N2CCCC2)cc1	·	·	13µM*	·	·
CC(C)(C)c1cc[n+](-c2[nH]c(=O)sc2/C=N/NC([S-])=Nc2ccccc2)cc1	·	·	25µM*	·	·
CCCCCCCc1cc2c(cn1)C(=O)C(C)(OC(C)=O)C(O)=C2Cl (centres undefined)	·	·	?	·	-11%
CCNc1nc(OC)nc(N2CCC(Cc3ccccc3)CC2)n1	?	7%	2%	-11	-10%
COc1ccc(Cn2nnnc2CN2CCc3ccccc3C2)cc1	10%	-6%	11µM*	-2	-10%
O=C(CCc1ccccc1)N1CCN(c2ccc(Cl)cc2)CC1	-2%	-15%	4%	3	-8%
O=C(O)CCCC/C=C\C[C@@H](O)/C=C/C=C/C=C\[C@@H](O)CCCC(=O)O	·	5%	10%	·	-15%
Cc1cc(NC(=O)N2CCC(CN3CCCCCC3)CC2)ccc1Br	3%[46 µM]	·	·	·	·
CCOC(=O)c1c(NC(=O)CSc2n[nH]c(-c3ccco3)n2)sc(C)c1C	?	-16%	-13%	37	16µM*
O=C(CSC1=NCCN1)Nc1ccccc1	·	-3%[11.4 µM]	5%[13.5 µM]	·	-6%
N/N=C1/c2ccccc2N[C@H]1OC(=O)Nc1ccccc1	·	4%[11.4 µM]	-11%[13.5 µM]	·	-4%
COc1cccc(OCc2nnc(SCC(=O)NCc3ccco3)n2CCc2ccccc2)c1	29%	-13%	22µM*	42	-23%
CC[C@H]1CN(C)[C@H]2Cc3c([nH]c4ccccc34)C(=O)C[C@H]1[C@H]2C(=O)OC	·	4%[11.4 µM]	?	·	-14%
CCCOc1ccc(N2C(=O)CC(SCCN)C2=O)cc1 (centres undefined)	20%	4%	0.22µM*	36	-13%
COC(=O)N1CCC2(CCCN(C(=O)Nc3ccccc3)C2)CC1	·	6%	6%	·	-6%
CC(=O)Nc1cccc(NC(=O)c2ccc(C)c([N+](=O)[O-])c2)c1	·	·	-5%	·	·
CCN(CC)C(=O)c1ccc2nc3ccccc3nc2c1	?	-4%	?	28	0.89µM*
CCn1c(=O)n(CCOC)c(=O)c2c3c(sc21)CCCC3	-6%	-3%	-10%	2	-13%
c1ccc(-c2nn3c(-c4ccco4)nnc3s2)nc1	5%	-4%	24µM*	4	-22%
COc1ccc(-c2nc3cnc(OC)nc3n(Cc3cccc(OC)c3)c2=O)cc1	·	-1%	?	·	?
CCSc1nc2c([nH]c3ccccc32)c(=O)n1-c1ccc(OC)cc1	0%[46 µM]	·	·	·	·
Cc1cc([N+](=O)[O-])nn1CC(=O)NNC(=S)Nc1ccc([N+](=O)[O-])cc1	9%	-12%	22µM*	46	-20%
O=C(NCc1ccccc1)C1=C[C@H](c2coc3ccccc3c2=O)C[C@H](OCCCCO)O1	·	·	2%	·	·
CCNc1c(C(=O)O)ccc2c1C(=O)c1ccccc1C2=O	-8%	1%	1%	-85*	-12%
